An excerpt weighted towards active compounds, which were near 6.5% of everything screened.
IL-1B inflam inh – blocks inflammasome-driven IL-1 beta release | THP-1 LPS/ATP IL-1B secretion, AlphaLISA, 16 h; hits give low values | activity change, % at 57.5 µM | 360,000 tested, 4.7% active; in the data active = activity change below about -50%; inconclusive = mostly about -30% to -49%; note: % is set by controls: 0 for no effect and ±100 for the full control effect
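Secreted IL-1B measured by AlphaLISA bead assay after 16 h compound exposure of THP-1 cells; compounds (final up to 57.5 uM) added 1 h before LPS (250 ng/mL) and ATP (1.25 mM) stimulation; lower signal means less secretion.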
HepG2 tox – counter-screen for TGF-b inhibitors: cytotoxicity in HepG2 cells | HepG2 CAGA-GFP viability, ATP luminescence, 18 h | Potency, µM (top dose mostly 46.1 µM), inactives show at the top dose activity change, negative = cytotoxicity, usual class: cytotoxic | 410,000 tested, 0.76% active | AID 588856; note: potency is the fitted concentration of half-maximal effect
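HepG2 CAGA-GFP cells (1000/well, DMEM with 1% FBS) received compound, then TGF-beta at 500 pg/mL final, and were incubated 18 hours at 37 degrees C. Viability was read by CellTiter-Glo luminescence. Media-only wells were set as complete cell-killing and DMSO as no toxicity.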
Giardia killer – Giardia lamblia killing; Giardia lamblia trophozoite viability; activity change, % at 7.66 µM, hits read low; AID 540267; 340,000 tested, 0.15% active; in the data active = activity change below about -80%; inconclusive = between about -30% and that limit;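 note: parasites exposed to compound for two days anaerobically before the ATP read; % is set by controls: 0 for no effect and ±100 for the full control effect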
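Media and compound were dispensed first, then trophozoites at 100 cells/well; plates sat 48 hrs at 37 deg C without oxygen before ATP luminescence reagent was added and read after 15-30 min at room temperature.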
HT1080 IDH1KD tx – toxicity to HT-1080 IDH1 knockdown cells (counter line); 360,000 tested, 2% active; HT-1080 IDH1 knockdown viability, ATP luminescence, 48 h; Potency, µM (series often up to 46.1 µM), for inactives: top-dose activity, negative = toxicity, most hits filed as cytotoxic;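 note: potency is the fitted concentration of half-maximal effect; 0% = DMSO wells and -100% = cell-free medium wells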
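Cytotoxicity counter-line: IDH1KD HT-1080, 48 h, CellTiter-Glo. Curves classed by r2, magnitude and activity.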
TGFb SMAD3 inh – blocks TGF-b signaling; HepG2 CAGA-GFP TGF-b/SMAD3 reporter, GFP fluorescence, 18 h; TGF-beta stimulated, 500 pg/mL final; Potency, µM (highest dose often 46.1 µM), for inactives: at the top dose activity, negative = inhibition, most hits filed as inhibitors; 410,000 tested, 1.2% active; AID 588855; note: potency is the fitted concentration of half-maximal effect; % is set by controls: 0 for no effect and ±100 for the full control effect; nearly all actives have a fitted effect of over 65% in size
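HEPG2 CAGA-GFP reporter cells (1000/well, DMEM with 1% FBS) received compounds, then recombinant TGF-beta at 500 pg/mL final for 18 hours at 37 degrees C. Per-cell GFP summed per well was normalised to unstimulated and stimulated DMSO controls before curve fitting.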
HT1080NT lethal – kills 2HG-producing HT-1080-NT fibrosarcoma cells. Potency, µM (titrated, usually from 46.1 µM), without a hit: at the top dose activity, negative = less viability, most hits filed as cytotoxic. 360,000 tested, 1.6% active. HT-1080-NT fibrosarcoma viability, CellTiter-Glo ATP luminescence, 48 h. AID 686970;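 note: NT is the 2HG producing partner of a matched IDH1 knockdown line; potency is the fitted concentration of half-maximal effect; 0% = DMSO-treated cells and -100% = media-only wells without cells; nearly all actives have a fitted effect of over 55% in size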
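Luminescent CellTiter-Glo readout after 48 hours of compound exposure at 37 degrees C defined viability of HT-1080-NT cells. Activity was normalized to DMSO wells and cell-free media wells; concentration-response curves were fitted and assigned curve classes.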
Active calls of the source: *; ? = inconclusive; · = no result given; ! = not confirmed by another sample. Unless noted, calls come from the whole dose curve; as a rule, active = well fitted curve in the direction sought with a large enough effect; inconclusive = small, poorly fitted or top-dose-only effect, or another doubt; inactive = no such curve, though single readings can be large; an effect the other way counts as inactive or inconclusive.

SMILES	IL-1B inflam inh	HepG2 tox	Giardia killer	HT1080 IDH1KD tx	TGFb SMAD3 inh	HT1080NT lethal
O=C1NC2c3c(I)sc(I)c3C(=O)C2O1 (stereo not drawn)	-56*	-9%	-18	?	?	?
O=[N+]([O-])c1ccc(/C=N/NC(=S)Nc2ccc(Cl)cc2Cl)s1	25	-59%	?	?	?	?
CC(=O)Nc1ccc(-c2ccnc3c2CC(C(=O)NCCC(F)(F)F)O3)cc1 (stereo not drawn)	0	-3%	·	?	0%	-37%
Cc1ccc(C(C)C)c(OCCn2ccnc2C)c1	3	-4%	5	0%	-7%	-30%
CCOC(=O)C1(Cc2cccc(OC)c2)CCN(C/C=C/c2ccc(OC)cc2)CC1	-171*	-23%	18	?	-2%	13µM*
Cc1ccc(-c2nn(-c3cccc(F)c3)cc2CN2CCN(c3ccccn3)CC2)o1	-2	-4%	-9	-8%	?	-1%
CC(SCc1ccccc1)C(=O)Nc1ccc(F)cc1 (stereo not drawn)	-18	-5%	3	-8%	-7%	-4%
CCn1c(SCC(=O)N2CCc3ccccc32)nnc1-c1ccncc1	8	-8%	-5	11%	-3%	4%
CCCC1=Nc2cc(C(=O)NCCCOC(C)C)ccc2Sc2ccccc21	41	5%	3	18µM*	-29%	12µM*
NS(=O)(=O)c1ccc(NC(=S)NC(=O)C2CCCC2)cc1	14	5%	1	8%	1%	1%
O=C1NC[C@H](Cc2ccc(O)cc2)N(C[C@@H]2CCCN2C[C@H](Cc2ccccc2)N2C[C@H](Cc3ccc(O)cc3)N(CCc3ccccc3)C(=O)C2=O)C1=O	?	·	·	-16%	·	-17%
O=C(Nc1ccc(Cl)cc1)Nc1ccc2c(c1)N1CCN=C1S2	-66*	-34%	11	33µM*	-14%	21µM*
CCN(CC)CCn1c(NCc2cc(OC)ccc2OC)nc2ccccc21	-6	-28%	18	-9%	-11%	-8%
Cc1ccc(NC(=S)NC(C)CCc2ccccc2)cc1C (stereo not drawn)	-23	-8%	-7	-1%	?	-1%
COc1ccc(-c2nn3c(-c4ccccn4)nnc3s2)cc1OC	-51*	-34%	3	-7%	21%	-6%
O=C(NNC(=O)C1CCC1)c1ccc(Br)cc1	-11	-6%	0	14%	11%	28%
CCC(=O)c1ccc(OCc2ccccc2)c(OC)c1	-3	1%	4	6%	-28%	5%
CCCCOC(=O)Nc1ccc(N2CCCCC2)cc1	-57*	-45%	-5	1%	-19%	-2%
C(=C\c1ccnc2ccccc12)/c1cccs1	·	-30%	·	·	?	·
N=c1c2c(-c3ccccc3)c(-c3ccccc3)n(Cc3ccco3)c2ncn1CCN1CCOCC1	-81*	-53%	-14	?	?	?
N#C/C(=C\c1cn(CC(=O)N2CCCC2)c2ccccc12)C(=O)NCc1ccc2c(c1)OCO2	-18	0%	-13	1%	8%	18%
O=C(NNC(=S)NC1CCCCC1)c1sc2ccccc2c1Cl	-11	-50%	1	?	?	?
CCOc1ccc(C(=O)Nc2ccc(N3CCN(C)CC3)cc2)cc1Br	-52*	-8%	6	?	0%	-29%
COc1cccc(C(=O)N2CCN(C(=O)C3CCCO3)CC2)c1 (stereo not drawn)	0	-31%	15	14%	-17%	18%
O=C(Nc1ccccc1N1CCN(C(=O)c2ccccc2)CC1)c1cc(Br)ccc1Cl	-29	-20%	33	-23%	9%	-15%
SMILES	IL-1B inflam inh	HepG2 tox	Giardia killer	HT1080 IDH1KD tx	TGFb SMAD3 inh	HT1080NT lethal
Cc1ccn2c(NCc3ccccc3)c(-c3cccc(SC4CCCCC4)c3)nc2c1	-79*!	-53%	27	?	13µM*	?
O=C(NNc1nc(-c2ccccc2)c2cc(Br)ccc2n1)c1ccc(S(=O)(=O)N2CCOCC2)cc1	-51*	-20%	-27	-4%	-23%	-4%
CCOC(=O)/C(=C/C=C/c1ccccc1)NC(=O)c1ccccc1	-12	14%	23	3%	-5%	-4%
CC1(C)Cc2ccccc2C(c2cc3ccccc3oc2=O)=N1	0	-16%	27	?	-21%	21µM*
Cc1ccc(NC(=S)Nc2ccc(OC(F)F)c(Cl)c2)cc1Cl	-92*	-45%	-11	27%	18µM*	6%
CCOc1ccc(OCc2ccc(C(=O)N/N=C(\C)c3ccccn3)cc2)cc1	113	-4%	5	?	-23%	?
Fc1ccc(-[n+]2nc(Nc3ccccc3)sc2-c2c(Cl)cccc2Cl)cc1	-94*	11µM*	-21	-23%	?	?
CCc1ccc(OCC(=O)Nc2ccc3c(c2)COC3=O)cc1	74	-7%	23	29%	4%	?
COc1cccc(/C=C/C(=O)Oc2ccc(C(=O)c3ccc(F)cc3)cc2)c1	8	1%	2	4%	-6%	6%
CCC(/C=C1\Sc2ccc(OC)cc2N1CC)=C\c1sc2ccc(OC)cc2[n+]1CCCS(=O)(=O)[O-]	?	-4%	-15	-7%	-15%	-11%
CCOC(=O)c1c(CN(C)C)n(-c2ccc(C)cc2)c2cc(Br)c(O)cc12	-63*	-34%	-5	-19%	?	-9%
Cn1nnnc1SCCNCc1ccc(OCc2ccc(Cl)cc2)cc1	·	6.3µM*	·	·	?	·
COc1ccc(N2C(=O)CC(Sc3nc4c(cc3C#N)CCC4)C2=O)cc1 (stereo not drawn)	-14	-9%	-4	18%	-22%	?
Cc1ccc(C)c(C(=O)c2ccccc2NC(=O)c2ccccn2)c1	18	-11%	12	21µM*	-17%	?
Cc1cc(/C=N/n2cnnc2)c(C)n1-c1ccc(Cl)cc1	-8	0%	-10	-4%	13%	-7%
CCC(C)(C)n1nnnc1C(c1cc2ccc(OC)cc2[nH]c1=O)N1CCc2ccccc2C1 (stereo not drawn)	-65*	-42%	-10	?	?	-6%
Cc1ccc(C)c(Oc2ncnc(N)c2[N+](=O)[O-])c1	-7	9%	4	-12%	5%	7%
CC(C)c1cc(NC(=O)c2ccccc2)cc(C(C)C)c1O	-57*	-6%	15	-5%	-14%	0%
CCCOc1ccc(/C=N/O)cc1	-20	-14%	-4	9%	0%	8%

High-throughput results from PubChem BioAssay.
